# Laboratory results as given in PubChem BioAssay (NCI).
# The panel holds about 79,000 compounds, 15% with a hit somewhere; the sample as a whole holds those more often. Values without a mark were called inactive. The source made the active and inactive calls. Rule as the data show it: active = growth inhibition above about 70%; inactive = the rest.
# Key:
# [1] = NCI Yeast Anticancer Drug Screen. Data for the rad52 strain (AID 147);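 also: 0% = growth of vehicle-treated control cultures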; settings: S. cerevisiae rad52 mutant growth inhibition, hits give high values
# How it was run: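 Inhibition of yeast growth, referenced to vehicle controls, was the measured output for a strain with defective DNA damage repair.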
# [2] = NCI Yeast Anticancer Drug Screen. Data for the wt1 strain (AID 149);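 also: 0% = growth of vehicle-treated wt1 cultures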; settings: S. cerevisiae wt1 strain (SPY 50644) growth inhibition, hits give high values
# How it was run: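 Compounds are added to wt1 yeast cultures. Growth is then measured. Inhibition is expressed relative to vehicle-treated controls.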
# [3] = NCI Yeast Anticancer Drug Screen. Data for the rad50EPP+ strain (AID 151);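 also: 0% = growth of vehicle-treated control cultures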; settings: S. cerevisiae rad50 mutant strain, hits give high values
# How it was run: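 Genetically defined yeast (rad50EPP+, DNA damage repair alteration) is grown with compound, and inhibition of growth is expressed relative to vehicle-treated controls.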
# [4] = NCI Yeast Anticancer Drug Screen. Data for the mgt1 strain (AID 153); settings: S. cerevisiae mgt1 mutant growth inhibition, hits give high values
# How it was run: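 In the mgt1 strain, test compounds were added and growth inhibition was determined relative to vehicle-treated controls.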
# [5] = NCI Yeast Anticancer Drug Screen. Data for the rad50 strain (AID 155);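 also: 0% = growth of vehicle-only cultures of the same strain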; settings: S. cerevisiae rad50 strain growth inhibition, hits give high values
# How it was run: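 Inhibition values express reduced yeast growth in compound-treated cultures relative to vehicle-treated controls.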
# [6] = NCI Yeast Anticancer Drug Screen. Data for the mec2-1 strain (AID 157); settings: S. cerevisiae mec2-1 strain, hits give high values
# How it was run: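 Each compound was tested on mec2-1 yeast, a strain altered in DNA damage repair or cell cycle control. Growth inhibition is reported relative to vehicle.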
# [7] = NCI Yeast Anticancer Drug Screen. Data for the rad14 strain (AID 159);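 also: 0% = growth of vehicle-treated control cultures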; settings: S. cerevisiae rad14 strain growth inhibition, hits give high values
# How it was run: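 A mutant yeast strain defective in DNA damage repair is treated with compound; inhibition of its growth is scored against untreated, vehicle-exposed cultures.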
# [8] = NCI Yeast Anticancer Drug Screen. Data for the sgs1 mgt1 strain (AID 161);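 also: 0% = growth of cultures given vehicle only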; settings: S. cerevisiae sgs1 mgt1 strain, hits give high values
# How it was run: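 Inhibition of yeast growth, normalised to vehicle-treated controls, is reported for a strain bearing genetic alterations in DNA damage repair.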
# [9] = NCI Yeast Anticancer Drug Screen. Data for the CLN2oe strain (AID 163);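 also: 0% = growth of vehicle-only control cultures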; settings: S. cerevisiae CLN2oe strain, hits give high values
# How it was run: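 First, the altered yeast strain was treated with each compound; second, its growth was measured; finally, inhibition was derived by comparison with vehicle controls.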
# [10] = NCI Yeast Anticancer Drug Screen. Data for the cln2 rad14 strain (AID 165);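 also: 0% = growth equal to vehicle treated cultures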; settings: S. cerevisiae cln2 rad14 strain, hits give high values
# How it was run: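 Test compounds were added to cln2 rad14 yeast cultures; inhibition of growth was then determined by comparison with vehicle treatment.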
# [11] = NCI Yeast Anticancer Drug Screen. Data for the bub3 strain (AID 167); settings: S. cerevisiae bub3 mutant strain, hits give high values
# How it was run: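 Steps: expose the mutant yeast strain to compound; grow alongside vehicle-treated cultures; measure growth; express inhibition against the vehicle cultures.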
# [12] = NCI Yeast Anticancer Drug Screen. Data for the wt2 strain (AID 169);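 also: 0% = growth of vehicle-treated yeast cultures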; settings: S. cerevisiae wt2 strain growth inhibition, hits give high values
# How it was run: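 The panel's yeast strains carry defined changes in DNA repair or cell cycle genes. Each strain is grown with compound, and growth loss is scored relative to vehicle.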
# [13] = NCI Yeast Anticancer Drug Screen. Data for the mlh1 strain (AID 171);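 also: 0% = growth of vehicle-treated control cultures of the same strain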; settings: S. cerevisiae mlh1 strain growth inhibition, hits give high values
# How it was run: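 Inhibition values reflect reduced yeast growth in the presence of compound, referenced to vehicle controls, using a strain chosen for its alteration in DNA repair or cell cycle control.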
# [14] = NCI Yeast Anticancer Drug Screen. Data for the sgs1 strain (AID 173);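 also: 0% = growth of vehicle-only control cultures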; settings: S. cerevisiae sgs1 mutant, hits give high values
# How it was run: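 Vehicle-treated cultures served as reference for growth inhibition of a yeast strain altered in DNA damage repair or cell cycle control after compound exposure.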
# [15] = NCI Yeast Anticancer Drug Screen. Data for the mlh1 rad18 strain (AID 175); settings: S. cerevisiae mlh1 rad18 strain growth inhibition, hits give high values
# How it was run: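 Inhibition values reflect reduced growth of mutant yeast versus vehicle-treated controls following compound exposure; the mutations affect DNA damage repair.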
# [16] = NCI Yeast Anticancer Drug Screen. Data for the rad18 strain (AID 177); settings: S. cerevisiae rad18 mutant growth inhibition, hits give high values
# How it was run: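 Steps: expose repair-mutant yeast to compound; measure growth; express as inhibition relative to vehicle control.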
# [17] = at 5.0 µM (retest, dose inferred, filed as 0.5)
# [18] = at 50.0 µM (retest, dose inferred, filed as 5.0)
smiles,measurement,setting,value
O=C(NNc1ccccc1)c1ccc(Cl)c(Cl)c1,growth inhibition,[1]; at 1.2 µM,-1%
same,growth inhibition,[1]; at 3.7 µM,2%
same,growth inhibition,[1]; at 11.0 µM,5%
same,growth inhibition,[1]; at 33.0 µM,26%
same,growth inhibition,[1]; at 100.0 µM,58%
same,growth inhibition,[2]; at 1.2 µM,0%
same,growth inhibition,[2]; at 3.7 µM,-1%
same,growth inhibition,[2]; at 11.0 µM,1%
same,growth inhibition,[2]; at 33.0 µM,16%
same,growth inhibition,[2]; at 100.0 µM,46%
same,growth inhibition,[3]; at 1.2 µM,-1%
same,growth inhibition,[3]; at 3.7 µM,5%
same,growth inhibition,[3]; at 11.0 µM,13%
same,growth inhibition,[3]; at 33.0 µM,33%
same,growth inhibition,[3]; at 100.0 µM,74% (active)
same,growth inhibition,[4]; at 1.2 µM,-1%
same,growth inhibition,[4]; at 3.7 µM,-1%
same,growth inhibition,[4]; at 11.0 µM,2%
same,growth inhibition,[4]; at 33.0 µM,8%
same,growth inhibition,[4]; at 100.0 µM,23%
same,growth inhibition,[5]; at 1.2 µM,2%
same,growth inhibition,[5]; at 3.7 µM,5%
same,growth inhibition,[5]; [17],4%
same,growth inhibition,[5]; at 11.0 µM,11%
same,growth inhibition,[5]; at 33.0 µM,21%
same,growth inhibition,[5]; [18],-4%
same,growth inhibition,[5]; at 50.0 µM,38.6%
same,growth inhibition,[5]; at 100.0 µM,61%
same,growth inhibition,[6]; at 1.2 µM,-4%
same,growth inhibition,[6]; at 3.7 µM,-3%
same,growth inhibition,[6]; [17],-9%
same,growth inhibition,[6]; at 11.0 µM,-5%
same,growth inhibition,[6]; at 33.0 µM,2%
same,growth inhibition,[6]; [18],3%
same,growth inhibition,[6]; at 50.0 µM,40.9%
same,growth inhibition,[6]; at 100.0 µM,23%
same,growth inhibition,[7]; at 1.2 µM,-2%
same,growth inhibition,[7]; at 3.7 µM,-2%
same,growth inhibition,[7]; at 11.0 µM,3%
same,growth inhibition,[7]; at 33.0 µM,4%
same,growth inhibition,[7]; at 100.0 µM,23%
same,growth inhibition,[8]; [17],5%
same,growth inhibition,[8]; [18],19%
same,growth inhibition,[8]; at 50.0 µM,44.2%
same,growth inhibition,[9]; at 1.2 µM,-7%
same,growth inhibition,[9]; at 3.7 µM,-3%
same,growth inhibition,[9]; at 11.0 µM,0%
same,growth inhibition,[9]; at 33.0 µM,14%
same,growth inhibition,[9]; at 100.0 µM,40%
same,growth inhibition,[10]; [17],31%
same,growth inhibition,[10]; [18],18%
same,growth inhibition,[10]; at 50.0 µM,0.2%
same,growth inhibition,[11]; at 1.2 µM,-5%
same,growth inhibition,[11]; at 3.7 µM,-2%
same,growth inhibition,[11]; [17],-5%
same,growth inhibition,[11]; at 11.0 µM,-7%
same,growth inhibition,[11]; at 33.0 µM,2%
same,growth inhibition,[11]; [18],13%
same,growth inhibition,[11]; at 50.0 µM,30.3%
same,growth inhibition,[11]; at 100.0 µM,14%
same,growth inhibition,[12]; at 1.2 µM,1%
same,growth inhibition,[12]; at 3.7 µM,-1%
same,growth inhibition,[12]; at 11.0 µM,2%
same,growth inhibition,[12]; at 33.0 µM,15%
same,growth inhibition,[12]; at 100.0 µM,37%
same,growth inhibition,[13]; at 1.2 µM,-2%
same,growth inhibition,[13]; at 3.7 µM,-3%
same,growth inhibition,[13]; at 11.0 µM,-3%
same,growth inhibition,[13]; at 33.0 µM,8%
same,growth inhibition,[13]; at 100.0 µM,47%
same,growth inhibition,[14]; at 1.2 µM,-3%
same,growth inhibition,[14]; at 3.7 µM,-3%
same,growth inhibition,[14]; at 11.0 µM,-1%
same,growth inhibition,[14]; at 33.0 µM,17%
same,growth inhibition,[14]; at 100.0 µM,47%
same,growth inhibition,[15]; [17],6%
same,growth inhibition,[15]; [18],61%
same,growth inhibition,[15]; at 50.0 µM,44.9%
same,growth inhibition,[16]; at 1.2 µM,2%
same,growth inhibition,[16]; at 3.7 µM,4%
same,growth inhibition,[16]; at 11.0 µM,6%
same,growth inhibition,[16]; at 33.0 µM,37%
same,growth inhibition,[16]; at 100.0 µM,88% (active)
Cc1cccc[n+]1C1CCc2c(ccc3ccccc23)C1=O (stereo unspecified),growth inhibition,[1]; at 1.2 µM,5%
same,growth inhibition,[1]; at 3.7 µM,2%
same,growth inhibition,[1]; at 11.0 µM,1%
same,growth inhibition,[1]; at 33.0 µM,14%
same,growth inhibition,[1]; at 100.0 µM,70% (active)
same,growth inhibition,[2]; at 1.2 µM,-2%
same,growth inhibition,[2]; at 3.7 µM,-4%
same,growth inhibition,[2]; at 11.0 µM,-1%
same,growth inhibition,[2]; at 33.0 µM,-3%
same,growth inhibition,[2]; at 100.0 µM,13%
same,growth inhibition,[3]; at 1.2 µM,6%
same,growth inhibition,[3]; at 3.7 µM,9%
same,growth inhibition,[3]; at 11.0 µM,8%
same,growth inhibition,[3]; at 33.0 µM,37%
same,growth inhibition,[3]; at 100.0 µM,63%
same,growth inhibition,[4]; at 1.2 µM,-4%
same,growth inhibition,[4]; at 3.7 µM,2%
same,growth inhibition,[4]; at 11.0 µM,0%
same,growth inhibition,[4]; at 33.0 µM,2%
same,growth inhibition,[4]; at 100.0 µM,35%
same,growth inhibition,[5]; at 1.2 µM,5%
same,growth inhibition,[5]; at 3.7 µM,2%
same,growth inhibition,[5]; [17],-1%
same,growth inhibition,[5]; at 11.0 µM,0%
same,growth inhibition,[5]; at 33.0 µM,16%
same,growth inhibition,[5]; [18],40%
same,growth inhibition,[5]; at 50.0 µM,74.9% (active)
same,growth inhibition,[5]; at 100.0 µM,68%
same,growth inhibition,[6]; at 1.2 µM,-1%
same,growth inhibition,[6]; at 3.7 µM,-4%
same,growth inhibition,[6]; [17],2%
same,growth inhibition,[6]; at 11.0 µM,-1%
same,growth inhibition,[6]; at 33.0 µM,2%
same,growth inhibition,[6]; [18],70% (active)
same,growth inhibition,[6]; at 50.0 µM,74.3% (active)
same,growth inhibition,[6]; at 100.0 µM,62%
same,growth inhibition,[7]; at 1.2 µM,4%
same,growth inhibition,[7]; at 3.7 µM,2%
same,growth inhibition,[7]; at 11.0 µM,3%
same,growth inhibition,[7]; at 33.0 µM,12%
same,growth inhibition,[7]; at 100.0 µM,61%
same,growth inhibition,[8]; [17],3%
same,growth inhibition,[8]; [18],55%
same,growth inhibition,[8]; at 50.0 µM,93.3% (active)
same,growth inhibition,[9]; at 1.2 µM,-6%
same,growth inhibition,[9]; at 3.7 µM,-3%
same,growth inhibition,[9]; at 11.0 µM,-5%
same,growth inhibition,[9]; at 33.0 µM,-1%
same,growth inhibition,[9]; at 100.0 µM,48%
same,growth inhibition,[10]; [17],0%
same,growth inhibition,[10]; [18],26%
same,growth inhibition,[10]; at 50.0 µM,26.6%
same,growth inhibition,[11]; at 1.2 µM,-2%
same,growth inhibition,[11]; at 3.7 µM,0%
same,growth inhibition,[11]; [17],-4%
same,growth inhibition,[11]; at 11.0 µM,3%
same,growth inhibition,[11]; at 33.0 µM,18%
same,growth inhibition,[11]; [18],70% (active)
same,growth inhibition,[11]; at 50.0 µM,98.2% (active)
same,growth inhibition,[11]; at 100.0 µM,72% (active)
same,growth inhibition,[12]; at 1.2 µM,-6%
same,growth inhibition,[12]; at 3.7 µM,-8%
same,growth inhibition,[12]; at 11.0 µM,-11%
same,growth inhibition,[12]; at 33.0 µM,-9%
same,growth inhibition,[12]; at 100.0 µM,65%
same,growth inhibition,[13]; at 1.2 µM,2%
same,growth inhibition,[13]; at 3.7 µM,1%
same,growth inhibition,[13]; at 11.0 µM,2%
same,growth inhibition,[13]; at 33.0 µM,10%
same,growth inhibition,[13]; at 100.0 µM,68%
same,growth inhibition,[14]; at 1.2 µM,-14%
same,growth inhibition,[14]; at 3.7 µM,-6%
same,growth inhibition,[14]; at 11.0 µM,-26%
same,growth inhibition,[14]; at 33.0 µM,-5%
same,growth inhibition,[14]; at 100.0 µM,69%
same,growth inhibition,[15]; [17],2%
same,growth inhibition,[15]; [18],73% (active)
same,growth inhibition,[15]; at 50.0 µM,89.7% (active)
same,growth inhibition,[16]; at 1.2 µM,2%
same,growth inhibition,[16]; at 3.7 µM,3%
same,growth inhibition,[16]; at 11.0 µM,2%
same,growth inhibition,[16]; at 33.0 µM,6%
same,growth inhibition,[16]; at 100.0 µM,79% (active)
